# Unmarked numbers belong to inactive results. Inconclusive results are not listed. A call without a number means that no potency is given here. Activity calls are given as the source filed them. Unless noted, calls come from the whole dose curve; as a rule, active = well fitted curve in the direction sought with a large enough effect in the repeat runs; inconclusive = weak or mixed curves; inactive = no such curve, though single readings can be large; an effect the other way counts as inactive or inconclusive.
# Experiments:
# [1] = qHTS assay for small molecules that induce genotoxicity in human embryonic kidney cells expressing luciferase-tagged ATAD5 (AID 651632); note: nearly all actives have a fitted effect of over 15% in size
# Outline: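 Genotoxicity read-out via ATAD5-luciferase: HEK293T cells, 16 hr compound incubation at 37C, Amplite detection.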
# [2] = qHTS assay for small molecule agonists of the p53 signaling pathway - cell viability (AID 651633; calls by dose curve; note: nearly all actives have a fitted effect of over 30% in size; note: potency is the fitted concentration of half-maximal effect)
# Outline: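 Viability counter-read: CellTiter-Glo luminescence (30 min, room temperature) in the same p53RE-bla plates. These plates had been exposed to compounds for 16 h at 37 C.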
# [3] = qHTS assay for small molecules that induce genotoxicity in human embryonic kidney cells expressing luciferase-tagged ATAD5 - cell viability (AID 651634; calls by dose curve; note: nearly all actives have a fitted effect of over 25% in size; note: potency is the fitted concentration of half-maximal effect)
# Outline: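 Live-cell protease activity (CellTiter-Fluor, fluorescence) indicates viability. HEK293T cells with luciferase-tagged ATAD5; 15.5 hr compound treatment at 37C.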
# [4] = qHTS assay to test for compound auto fluorescence at 535 nm (green) in HepG2 cells (AID 720675)
# [5] = qHTS assay to test for compound auto fluorescence at 460 nm (blue) in HEK293 cells (AID 720678)
# Outline: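 HEK293 cells (2,000 per well, medium with 10% dialyzed FBS) attached for 4-5 hr at 37C, then received compound and stood overnight at 37C, 5% CO2. Blue fluorescence was read at Ex/Em 405/460 nm and expressed relative to triamterene.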
# [6] = qHTS assay to test for compound auto fluorescence at 590 nm (red) in HEK293 cells (AID 720679)
# Outline: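 HEK293 cells (2,000/well, medium with 10% dialyzed FBS) attached for 4-5 hr at 37C, received 23 nL compound and were incubated overnight at 37C, 5% CO2. Red fluorescence was then read at 540/590nm Ex/Em, referenced to Rose Bengal sodium.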
# [7] = qHTS assay to test for compound auto fluorescence at 535 nm (green) in HEK293 cells (AID 720680)
# [8] = qHTS assay to test for compound auto fluorescence at 460 nm (blue) in HEK293 cell free culture (AID 720681)
# Outline: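 Blue fluorescence (Ex 405/Em 460 nm, triamterene-equivalent) was read immediately after pin transfer of compound or DMSO into medium (DMEM, 10% FBS) without cells.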
# [9] = qHTS assay to test for compound auto fluorescence at 535 nm (green) in HEK293 cell free culture (AID 720682)
# Outline: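 Green-label autofluorescence (485 nm excitation, 535 nm emission) measured on compound added to cell-free culture medium (DMEM, 10% FBS). Output is expressed relative to fluorescein.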
# [10] = qHTS assay to test for compound auto fluorescence at 590 nm (red) in HEK293 cell free culture (AID 720683)
# Outline: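 Red-channel autofluorescence of compounds in culture medium (DMEM, 10% FBS), no cells, measured at 540/590 nm. Rose Bengal sodium is the reference fluorophore for equivalence.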
# [11] = qHTS assay to test for compound auto fluorescence at 590 nm (red) in HepG2 cell free culture (AID 720684)
# Outline: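 Steps: dispense MEM/10% FBS medium, no cells; pin compound or DMSO vehicle; read red channel, Ex/Em 540/590 nm. Output given as Rose Bengal sodium equivalents.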
# [12] = qHTS assay to test for compound auto fluorescence at 460 nm (blue) in HepG2 cell free culture (AID 720685)
# Outline: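 Compound (23 nL) or DMSO pinned into cell-free MEM with 10% FBS; blue fluorescence read at 405/460 nm excitation/emission, expressed as auto-fluorescence equivalency to triamterene.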
# [13] = qHTS assay to test for compound auto fluorescence at 535 nm (green) in HepG2 cell free culture (AID 720686)
# [14] = qHTS assay to test for compound auto fluorescence at 460 nm (blue) in HepG2 cells (AID 720687)
# Outline: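 Blue-channel autofluorescence (Ex/Em 405/460 nm, triamterene-equivalent) was measured after 1 hr compound exposure at 37 C, 5% CO2. Cells were HepG2, plated overnight at 37 C in MEM plus 10% FBS.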
# [15] = biological target: Glucocorticoid receptor (Homo sapiens) (UniProt P04150); test: qHTS assay to identify small molecule agonists of the glucocorticoid receptor (GR) signaling pathway (AID 720691; active = well fitted activation curve with a large enough effect in the signal ratio in the repeat runs, not every such curve was filed as active; the % refers to the signal ratio)
# Outline: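 Beta-lactamase reporter activity, read as fluorescence intensity, was measured in GR-bla HeLa cells exposed to compounds for 18 h at 37 C and then loaded with LiveBLAzer B/G FRET substrate for 2 h at room temperature.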
# [16] = biological target: Glucocorticoid receptor (Homo sapiens) (UniProt P04150); test: qHTS assay to identify small molecule antagonists of the glucocorticoid receptor (GR) signaling pathway (AID 720692; active = well fitted inhibition curve with a large enough effect in the signal ratio in the repeat runs, not every such curve was filed as active; the % refers to the signal ratio; note: potency is the fitted concentration of half-maximal effect)
# Outline: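 Fluorescence from cleaved LiveBLAzer B/G FRET substrate reports GRE-driven beta-lactamase in HeLa cells; compounds are tested against 5 nM dexamethasone (final) over 18 h at 37 C, substrate incubation 2 h at room temperature.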
# [17] = qHTS assay for small molecule disruptors of the mitochondrial membrane potential - cell viability (AID 720634; calls by dose curve;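 note: human HepG2 liver cancer cells; series mostly up to about 83 µM; nearly all actives have a fitted effect of over 20% in size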)
# Outline: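 Human hepatoma HepG2 cells were treated for 1 hr with test chemicals, then given m-MPI dye and CellTiter-Glo. Cell viability reflects luminescence proportional to cellular ATP.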
# [18] = qHTS assay to test for compound auto fluorescence at 590 nm (red) in HepG2 cells (AID 720674)
# Outline: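 Red autofluorescence (Ex/Em 540/590 nm, Rose Bengal sodium equivalents) was measured in HepG2 cells, 2,000 per well in MEM plus 10% FBS, plated overnight at 37 C. Readings were taken 1 hr after adding 23 nL compound or DMSO, at 37 C and 5% CO2.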
# [19] = qHTS assay for small molecule disruptors of the mitochondrial membrane potential (AID 720635); note: potency is the fitted concentration of half-maximal effect
# Outline: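 Mitochondrial membrane potential tracked with Mito-MPS dye, red aggregates (ex 540/em 590 nm) against green monomers (ex 490/em 535 nm). Compound treatment 1 hr at 37C, dye 30 min in HepG2.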
# Chain of Glucocorticoid receptor (Homo sapiens) (P04150 whole entry, looked up): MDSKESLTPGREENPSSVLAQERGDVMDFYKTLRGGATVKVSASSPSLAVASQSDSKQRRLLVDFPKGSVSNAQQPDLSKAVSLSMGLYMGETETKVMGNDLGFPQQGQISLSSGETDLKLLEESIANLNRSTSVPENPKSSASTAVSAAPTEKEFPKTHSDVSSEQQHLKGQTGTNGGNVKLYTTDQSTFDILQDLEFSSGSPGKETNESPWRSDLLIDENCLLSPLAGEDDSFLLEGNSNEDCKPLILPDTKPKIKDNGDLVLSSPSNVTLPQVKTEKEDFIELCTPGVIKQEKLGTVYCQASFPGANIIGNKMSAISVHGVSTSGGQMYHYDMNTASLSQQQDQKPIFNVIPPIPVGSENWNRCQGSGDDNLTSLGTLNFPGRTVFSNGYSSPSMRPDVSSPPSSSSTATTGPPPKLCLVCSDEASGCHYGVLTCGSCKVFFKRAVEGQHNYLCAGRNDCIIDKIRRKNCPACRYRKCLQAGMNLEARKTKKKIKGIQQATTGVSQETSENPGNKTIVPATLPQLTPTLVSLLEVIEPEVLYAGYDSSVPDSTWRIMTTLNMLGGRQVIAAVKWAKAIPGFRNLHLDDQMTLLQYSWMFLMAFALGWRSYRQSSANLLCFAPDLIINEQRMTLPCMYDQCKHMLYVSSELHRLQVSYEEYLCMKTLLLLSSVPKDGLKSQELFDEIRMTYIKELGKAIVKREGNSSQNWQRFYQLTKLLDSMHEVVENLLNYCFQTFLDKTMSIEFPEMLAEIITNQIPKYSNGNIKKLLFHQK
SMILES,Potency [1],Potency [2],Potency [3],outcome [4],Potency [5],outcome [6],outcome [7],Potency [8],outcome [9],outcome [10],outcome [11],Potency [12],outcome [13],Potency [14],Potency [15],Potency [16],Potency [17],outcome [18],Potency [19]
CCOC(=O)OCC,inactive,inactive,inactive,inactive,inactive,inactive,inactive,inactive,inactive,inactive,inactive,inactive,inactive,inactive,inactive,inactive,,,
Cc1occc1C(=O)Nc1ccc(C(=O)N2CCC(F)(F)/C(=C\C(=O)N3CCC(N4CCCCC4)CC3)c3ccccc32)cc1,inactive,inactive,,inactive,inactive,inactive,inactive,inactive,inactive,inactive,inactive,inactive,inactive,inactive,inactive,inactive,inactive,inactive,
Cc1c(C(=O)NN2CCCCC2)nn(-c2ccc(Cl)cc2Cl)c1-c1ccc(Cl)cc1,inactive,23.7 µM (active),inactive,inactive,inactive,inactive,inactive,inactive,inactive,inactive,inactive,inactive,inactive,inactive,inactive,,inactive,inactive,
O=C(N[C@@H](c1ccccc1)[C@@H]1CCCCN1)c1cccc(C(F)(F)F)c1Cl,inactive,inactive,inactive,inactive,inactive,,inactive,inactive,inactive,inactive,inactive,inactive,,inactive,inactive,,inactive,inactive,
Brc1cc(-c2ccc(Br)c(Br)c2Br)cc(Br)c1Br,inactive,inactive,inactive,inactive,inactive,inactive,inactive,inactive,inactive,inactive,inactive,inactive,inactive,inactive,inactive,,,inactive,
CC(C)C(OC(=O)c1ccccc1)C(C)(C)COC(=O)c1ccccc1 (centres undefined),inactive,inactive,inactive,inactive,inactive,inactive,inactive,inactive,inactive,inactive,inactive,inactive,inactive,inactive,,,,inactive,
COc1cc2c(cc1OC)-c1cc(=Nc3c(C)cc(C)cc3C)n(C)c(=O)n1CC2,inactive,29.8 µM (active),29.8 µM (active),inactive,inactive,inactive,,inactive,inactive,inactive,inactive,inactive,inactive,inactive,,,,inactive,
Cc1cc(C(=C2C=CC(=Nc3ccc(S(=O)(=O)O)cc3S(=O)(=O)O)C=C2)c2ccc(Nc3ccc(S(=O)(=O)O)cc3)cc2)ccc1N,inactive,inactive,inactive,inactive,inactive,inactive,inactive,inactive,inactive,inactive,inactive,inactive,inactive,inactive,inactive,,inactive,inactive,
CC(C)=CC=O,inactive,inactive,inactive,inactive,inactive,inactive,inactive,inactive,inactive,inactive,inactive,inactive,inactive,inactive,inactive,,inactive,inactive,
Oc1ccc(Nc2ccccc2)cc1,inactive,inactive,,inactive,inactive,inactive,inactive,inactive,inactive,inactive,inactive,inactive,,,inactive,inactive,inactive,inactive,54.5 µM (active)
Cc1nccn1-c1ccc(Sc2cccc(C3(C(N)=O)CCOCC3)c2)cc1,,inactive,inactive,inactive,inactive,inactive,inactive,inactive,inactive,inactive,inactive,inactive,inactive,inactive,inactive,24.5 µM (active),inactive,inactive,inactive
CCc1cccc(N(C)C(N)=Nc2cccc3ccccc23)c1,,inactive,inactive,inactive,inactive,inactive,inactive,inactive,inactive,inactive,inactive,inactive,inactive,inactive,inactive,inactive,inactive,,
Cc1cc2nc3ccc(=[N+](C)C)cc-3sc2cc1N,inactive,7.5 µM (active),,inactive,inactive,inactive,inactive,inactive,inactive,inactive,inactive,inactive,inactive,inactive,,,,inactive,3.76 µM (active)
CC1=C(/C=C/C(C)=C\C=C\C(C)=C\C(=O)O)C(C)(C)CCC1,inactive,,inactive,inactive,inactive,inactive,inactive,inactive,inactive,inactive,inactive,inactive,inactive,inactive,,,inactive,inactive,
Cc1cc(S(=O)(=O)O)ccc1N=Nc1c(O)ccc2ccccc12,inactive,inactive,,inactive,inactive,,inactive,inactive,inactive,inactive,inactive,inactive,inactive,inactive,,,inactive,,
N#C/C(=C1/SC[C@@H](c2ccc(Cl)cc2Cl)S1)n1ccnc1,inactive,inactive,,inactive,inactive,inactive,inactive,inactive,inactive,inactive,inactive,inactive,,inactive,inactive,,,inactive,26.6 µM (active)
CSc1ccc(Oc2ccc(S(N)(=O)=O)cc2CN(C)C)cc1C,inactive,,,inactive,inactive,inactive,inactive,inactive,inactive,inactive,inactive,inactive,inactive,inactive,inactive,inactive,,inactive,
COCc1c(C(C)C)nc(C(C)C)c(/C=C/[C@@H](O)C[C@@H](O)CC(=O)O)c1-c1ccc(F)cc1,inactive,inactive,,inactive,inactive,,inactive,inactive,inactive,inactive,inactive,inactive,inactive,inactive,,3.38 µM (active),,inactive,
CC(=O)Oc1ccc2c(c1)CC[C@@H]1[C@@H]2CC[C@]2(C)[C@@H](O)CC[C@@H]12,inactive,,inactive,inactive,inactive,,inactive,inactive,inactive,inactive,inactive,inactive,,inactive,,,,inactive,8.41 µM (active)
c1cc[c]([Bi]([c]2ccccc2)[c]2ccccc2)cc1,inactive,,inactive,inactive,inactive,inactive,inactive,inactive,inactive,inactive,inactive,inactive,inactive,inactive,inactive,19.5 µM (active),,,24.3 µM (active)
COCCOC,,inactive,,inactive,inactive,,inactive,inactive,inactive,inactive,inactive,inactive,inactive,inactive,inactive,inactive,inactive,inactive,inactive
O=C(Nc1ccccc1)Nc1ccccc1,inactive,,inactive,inactive,inactive,,inactive,inactive,inactive,inactive,inactive,inactive,inactive,inactive,,,,inactive,
OC(CCCN1CCCCC1)(c1ccccc1)c1ccccc1,inactive,inactive,,inactive,inactive,inactive,inactive,inactive,inactive,inactive,inactive,inactive,inactive,inactive,,,inactive,,
Cc1oc(C)c(C(=O)Nc2ccccc2)c1C,inactive,,inactive,inactive,inactive,inactive,inactive,inactive,inactive,inactive,inactive,inactive,inactive,inactive,inactive,,inactive,inactive,
